Most compounds without a hit are left out; they make up all but 12% or so of the library.
Cycloheximide cs = Cycloheximide Counterscreen for Small Molecule Inhibitors of Shiga Toxin; cell reporter, cycloheximide protein synthesis inhibition counterscreen; max response, %; 12% of 300,000 active; in the data active means max response mostly above about 13%, no sharp cut-off; inactive means mostly below about 14%; further: read at 38.3 µM for the half of the compounds with a filed dose; 0% is about no effect
NS1 inh = qHTS Assay for Inhibitors of Influenza NS1 Protein Function | Potency, µM (titrated, usually from 46.1 µM), for inactives: top-dose activity, positive = more growth | 0.4% of 270,000 active | AID 2326, 2010; further: potency means the concentration at half of the fitted maximal effect; actives are rising curves; nearly all actives have a fitted effect of over 50% in size
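Read-out: OD600 growth recovery of NS1-expressing budding yeast. Cells grown overnight at 30C in -URA glucose medium, washed, resuspended and diluted 1:100 in 2% galactose assay medium, pH 6.0. Same strain lacking NS1 served as positive control.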
SARS PLP yeast = qHTS of Yeast-based Assay for SARS-CoV PLP; S. cerevisiae expressing SARS-CoV PLpro, growth rescue; Potency, µM (highest dose often 32.9 µM), for inactives: at the top dose activity, positive = growth rescue, hits mostly activators; 0.19% of 330,000 active; further: potency means the concentration at half of the fitted maximal effect; 0% is about no effect; nearly all actives have a fitted effect of over 55% in size
Shiga toxin inh = A qHTS for Small Molecule Inhibitors of Shiga Toxin; Vero cells, Shiga toxin protein synthesis inhibition reporter; inhibition, % at 38.7 µM; 9.2% of 290,000 active; in the data active means inhibition mostly above about 28%, no sharp cut-off; inactive means mostly below about 43%; further: 0% is about no effect
* marks the source's active call; other numbers are inactive results; ? = inconclusive; . = no result shown. Unless noted, the call rests on the fitted dose curve.

SMILES	Cycloheximide cs	NS1 inh	SARS PLP yeast	Shiga toxin inh
COCCn1c(C(C)C)nc2oc3ccccc3c(=O)c2c1=O	8	-28%	-3%	-3
O=C(NC1=NCCS1)c1ccc(Cl)cc1	58*	-58%	-10%	93*
CCc1ccc(C(=O)/C=C/Nc2ccc(S(=O)(=O)Nc3onc(C)c3C)cc2)cc1	50*	-38%	-47%	92*
FC(F)(F)c1cccc(N2CCc3cn[nH]c32)c1	23*	-24%	-37%	32*
CCCCNC(=O)Nc1nnc(-c2ccc(OCC)cc2)o1	1	-17%	8%	-7
CN(C)c1cccc(C(=O)OCCNC(=O)c2cccc(S(=O)(=O)N3CCOCC3)c2)c1	4	0%	2%	-5
COc1ccc(/C=C(\CC(=O)O)c2nc3ccccc3s2)cc1O	26	.	-5%	72*
CCC(=O)NC1=C(NC(C)c2ccccc2)C(=O)c2ccccc2C1=O (stereo unspecified)	16	-3%	-4%	43
CCCC(=O)Nc1ccc2c(c1)COC2=O	6	5%	0%	25
O=C(/C=C/c1ccc([N+](=O)[O-])cc1)NCCc1ccccc1	9	-2%	1%	18
CCOc1ccc(/C=C/C(=O)CCC(=O)O)cc1	54*	-2%	-1%	74*
CC1CC(C)CN(c2oc(Cc3ccccc3)nc2C#N)C1 (stereo unspecified)	6	-19%	-34%	13
Cc1noc(/C=C/c2cccs2)c1S(=O)(=O)N1CCC(C(=O)NCCCN2CCC(C)CC2)CC1	-6	.	5%	-19
COCCN(CC(=O)Nc1cc(Cl)ccc1-n1cncn1)Cc1nc2ccccc2c(=O)[nH]1	.	.	-5%	.
O=c1[nH]c2ccccc2nc1-c1c[nH]c2ccccc12	26*	0%	-1%	34
Nc1cccnc1Oc1ccc(F)cc1	14*	-1%	-1%	25
Cc1nnc(NC(=O)CSc2cn(Cc3ccccc3)c3ccccc23)s1	-4	3%	-6%	-24
COc1ccc2cnn(-c3ccc(C)cc3)c(=O)c2c1OC	102*	-120%	17%	153*
COC(=O)CCN1CCc2cc(N=Nc3ccc([N+](=O)[O-])cc3)ccc21	39*	3%	2%	88
CC(C)C1C(c2ccccc2)NC(c2ccccc2)CC1(O)c1ccc(F)cc1 (stereo unspecified)	-2	-4%	0%	10
C/C(NC(=O)c1ccccc1)=C1/C(=O)CC2C1C2(C)C (stereo unspecified)	43*	-26%	6%	119*
N=c1c2c3c(sc2ncn1N)CCC3	-1	3%	1%	6
CN1C(=O)/C(=C\C=C2/CCCN2C)N(C)C1=S	23*	11%	-3%	54
O=C(NCc1ccccc1)Nc1cccn(Cc2ccccc2F)c1=O	20*	-5%	4%	5
CN1N=C(C(=O)N2CCN(c3ccc([N+](=O)[O-])cc3)CC2)CCC1=O	-3	0%	0%	-5
SMILES	Cycloheximide cs	NS1 inh	SARS PLP yeast	Shiga toxin inh
Cc1ccc(-c2ccc(/C=N/c3ncn[nH]3)o2)cc1Cl	17*	-23%	-7%	26
O=C(CCS(=O)(=O)c1ccc(Cl)cc1)Nc1nccs1	.	.	-2%	.
O=C1NCCCC1C(=O)N/N=C/c1cccc(Cl)c1 (stereo unspecified)	11	-2%	-1%	15
N#C/C(C(=O)c1ccccc1)=C1/CCCCCN1	44*	-14%	5%	94*
O=C(c1ccco1)N1CCCN(Cc2cn[nH]c2-c2ccc(-c3ccccc3)cc2)CC1	13	-4%	-1%	37
O=C(Cn1nc(-c2ccc(F)cc2)ccc1=O)Nc1ccc2c(c1)OCCO2	-3	-12%	3%	-19
O=C(CCn1nc(-c2ccc(F)cc2)ccc1=O)NCc1ccccc1	1	3%	0%	12
CCOC(=O)c1[nH]c(C)c(C(=O)OCc2ccc(C)cc2)c1C	-4	1%	1%	-5
CCOC(=O)Nc1ccc(C(=O)/C=C/c2ccccc2)cc1	22*	-43%	-4%	29
O=C(Oc1ccc(Cl)c2ccccc12)N1CCCCC1	32*	-4%	?	72*
COc1cc(/C=N/Nc2nc3ccccc3s2)cc([N+](=O)[O-])c1O	19*	2%	1%	56*
CCOc1cccc(OCCOCCN(C)C)c1	12	-2%	-5%	52*
COc1ccc(-n2c(C)nn(CCOc3ccccc3)c2=O)cc1	28*	0%	0%	58*
CC(=O)NCCC(=O)N1CCCC(CNC(=O)c2ccc(-c3ccccc3)cc2)C1 (stereo unspecified)	15*	-6%	0%	27
O=C(/C=C/c1ccccc1)NCCSCc1ccc(Cl)cc1	0	-13%	5%	-17
CCn1c(=O)c(=O)[nH]c2cc(C(=O)NC(C)c3ccc(S(N)(=O)=O)cc3)ccc21 (stereo unspecified)	-3	6%	1%	-6
N/C(Cc1ccc(Cl)cc1Cl)=N\OC(=O)c1ccccc1	19*	.	-36%	32*
CC(=O)NC1=NN(C(C)=O)C(C)(c2ccc(C)o2)S1 (stereo unspecified)	19*	1%	0%	22
CC1(c2cnc(Nc3ccccc3)s2)CCC(=O)O1 (stereo unspecified)	34*	?	.	64*
CCN(Cc1ccncc1)C(=O)c1cc(COc2ccc(F)cc2Cl)on1	-3	-2%	-2%	-17
CCC(=O)C1CCCN(C(=O)CCc2nnc(-c3ccc4c(c3)OCO4)o2)C1 (stereo unspecified)	38*	-13%	3%	51*
COc1ccc(S(=O)(=O)N2CCCCC2)cc1NC(=O)CCNC(=O)c1ccco1	.	.	-5%	.
Cc1ccc(-c2csc(N/N=C/c3ccco3)n2)cc1	35*	-5%	5%	73*
CN(Cc1c(F)cccc1Cl)C(=O)c1cnc2ccccc2n1	12*	-7%	-4%	43
[O-][n+]1c(/C=C/c2ccccc2)ccc2ccccc21	29*	-27%	-2%	31*
SMILES	Cycloheximide cs	NS1 inh	SARS PLP yeast	Shiga toxin inh
CCn1c(=O)c2cc(C(=O)NCCC(C)C)sc2c2ccccc21	-2	-3%	3%	-3
C=CCc1cccc2cc(C(=O)Nc3ccc(F)cc3)c(=O)oc12	11*	-7%	11%	0
Cc1nn2c(-c3ccccc3)nnc2c2ccccc12	11*	-37%	-13%	41
O=C(COc1ccccc1)N/N=C/c1ccc(O[C@@H]2O[C@H](CO)[C@@H](O)[C@H](O)[C@H]2O)cc1	-2	5%	3%	20
CN1CCN(c2nc(-c3ccc(Cl)cc3Cl)nc3ccccc23)CC1	1	-6%	-1%	-7
Cc1cc(-n2c(C)cc(C(=O)COc3ccc(Cl)cc3C(N)=O)c2C)no1	.	.	-4%	.
C=CCc1ccc(OCc2ccc(C(=O)Nc3ccc(NC(C)=O)cc3)o2)c(OC)c1	47*	8%	-4%	136*
O=C(CSc1nccn1Cc1ccccc1)Nc1ccccc1	18*	5%	28%	33*
O=S(=O)(c1ccccc1)N(Cc1nc(-c2ccccc2)no1)C1CCCCC1	6	-44%	1%	0
CCSc1nnc(NC(=O)CC(C)C)s1	18*	9%	1%	28
Cc1ccsc1/C=N/NC(=O)c1ccccn1	62*	-9%	-33%	47*
CCCCc1ccc(NC(=S)N2CCN(C)CC2)cc1	20*	-1%	1%	25
O=C(NC1CC1)C1=C[C@@H](c2ccccc2)C[C@@H](OCc2ccc(CO)cc2)O1	2	2%	1%	-7

Screening results (PubChem)
